# Measurements published in PubChem BioAssay (Tox21).
# Where “and” joins values, the source holds several entries; their conditions need not be identical. Identical values can stand only once. Results filed as inconclusive are left out. Entries that show only a call come without a potency. More than one record can exist for a structure, and the calls need not agree. Calls of active or inactive are those of the source. The call rests on the fitted dose curve; in most records, active means well fitted inhibition curve with a large enough effect in the repeat runs; inconclusive means weak or mixed curves, or effect the other way; inactive means no such curve, though single readings can be large or run the other way.
# Target: Nuclear receptor subfamily 1 group I member 3 (Homo sapiens) (UniProt Q14994)
# Sequence (Q14994 whole entry, looked up): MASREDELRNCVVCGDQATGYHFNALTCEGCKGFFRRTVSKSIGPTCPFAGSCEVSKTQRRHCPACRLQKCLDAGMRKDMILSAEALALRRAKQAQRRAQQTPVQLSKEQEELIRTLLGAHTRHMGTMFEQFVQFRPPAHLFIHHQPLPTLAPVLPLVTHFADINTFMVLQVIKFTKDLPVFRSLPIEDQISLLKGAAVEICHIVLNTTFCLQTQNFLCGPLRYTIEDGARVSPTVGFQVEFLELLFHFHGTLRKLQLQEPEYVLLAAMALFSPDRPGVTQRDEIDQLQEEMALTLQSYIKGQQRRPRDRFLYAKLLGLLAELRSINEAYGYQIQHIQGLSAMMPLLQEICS
# Assay: qHTS assay to identify small molecule antagonists of the constitutive androstane receptor (CAR) signaling pathway (AID 1224838);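 further: HepG2 cells stably expressing hCAR with CYP2B6 luciferase reporter stimulated by CITCO; nearly all actives have a fitted effect of over 40% in size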
# Conditions: HepG2-CYP2B6-hCAR luciferase, CITCO-stimulated, 24 h; series mostly up to 92.4 µM
# Text: U.S. Tox21 Program National Center for Advancing Translational Sciences [NCATS] NIH Chemical Genomics Center [NCGC] U.S. Environmental Protection Agency [EPA] National Institutes of Environmental Health Sciences [NIEHS] National Toxicology Program [NTP] U.S. Food and Drug Administration [FDA] Tox21 Assay Overview: The constitutive androstane receptor (CAR) is a nuclear receptor which regulates multiple drug metabolizing enzymes (DMEs) and transporters. Activating CAR will generally increase the transcription and subsequent translation of CYP2B6 and CYP3A4. These two DMEs represent about 50% of the drug metabolizing potential in the body. When CAR is deactivated, the metabolizing potential in the body will decrease, subsequently increasing the toxicity in the body or lowering the therapeutic potential of a pro-drug. Recently, there have also been studies performed indicating CARs role in energy metabolism and cancer therapy. Therefore, inhibiting CARs activity could have a potential effect on diabetes and cancer. Identifying environmental toxins and compounds which modulate CAR, through the use of the Tox21 10K compound collection, will be an important step in determining the toxicity and potential therapeutic effects these factors will have on the human body.
# Tox21 Assay Protocol Summary: A double-stable (hCAR and CYP2B6-2.2kb) transfected cell line, derived from human hepatoma (HepG2) cells, was utilized for the duration of the quantitative high-throughput screens. The HepG2-CYP2B6-hCAR cells suspended in DMEM culture medium supplemented with 10% FBS, 5 ug/mL blasticidin, 0.5 mg/mL geneticin, 100 U/mL penicillin and 100 ug/mL streptomycin were dispensed at 2500 cells/4 uL/well in 1536-well white solid bottom plates using a Multidrop Combi. After the assay plates were incubated at 37 C/5% CO2 for 4 hrs, 23 nL of compounds at 15 concentrations (from 5-48 columns) or positive control (from 1 to 4 columns) were transferred to the assay plates using a Pintool station. One uL of CITCO, was added using a Flying Reagent Dispenser to generate a final concentration of 50 nM CITCO inside each well. After a 24 hr incubation period at 37 C/5% CO2, four uL of ONE-Glo reagent was added into the assay plates using a Flying Reagent Dispenser. After a 30 min incubation period at room temperature, the luminescence intensity in the assay plates was measured using a ViewLux plate reader.
# Potency means the concentration at half of the fitted maximal effect.
row,Compound,Potency
1,OC[C@H]1O[C@@H]2O[C@H]3[C@H](O)[C@@H](O)[C@@H](O[C@H]4[C@H](O)[C@@H](O)[C@@H](O[C@H]5[C@H](O)[C@@H](O)[C@@H](O[C@H]6[C@H](O)[C@@H](O)[C@@H](O[C@H]7[C@H](O)[C@@H](O)[C@@H](O[C@H]8[C@H](O)[C@@H](O)[C@@H](O[C@H]1[C@H](O)[C@H]2O)O[C@@H]8CO)O[C@@H]7CO)O[C@@H]6CO)O[C@@H]5CO)O[C@@H]4CO)O[C@@H]3CO,inactive
2,Cc1ccc(C(=O)c2cc(O)c(O)c([N+](=O)[O-])c2)cc1,inactive
3,CC(C)OC(=O)C(C)(C)Oc1ccc(C(=O)c2ccc(Cl)cc2)cc1,inactive
4,CCCCCCCCCC(=O)OC,inactive
5,C=C(C)C1CC=C(C)CC1 (stereo not given),inactive
6,Oc1ccc(O)cc1,inactive
7,CC1=CC2C3CC(C=C3C)C2C1 (stereo not given),inactive
8,O=C(COc1ccc(Cl)cc1)N1CCN(Cc2ccc3c(c2)OCO3)CC1,inactive
9,C[C@]12CC[C@H]3[C@@H](CCC4=CC(=O)CC[C@@]43C)[C@@H]1CC[C@@H]2C(=O)CO,inactive
10,O=CCCCC=O,inactive
11,CCC(C)OC(=O)c1ccc(O)cc1 (stereo not given),inactive
12,O=CCc1ccccc1,inactive
13,CN1C(C(=O)Nc2ccccn2)=C(O)c2ccccc2S1(=O)=O,inactive
14,Nc1ncnc2nc[nH]c12,inactive
15,COc1cccc2c1C(=O)c1c(O)c3c(c(O)c1C2=O)C[C@@](O)(C(=O)CO)C[C@@H]3O[C@H]1C[C@H](N)[C@H](O)[C@H](C)O1,137 nM (active) and 1.06 µM (active)
16,Nc1ccc(S(=O)(=O)Nc2cnc3ccccc3n2)cc1,inactive
17,CCCCC/C=C/C=C/C=O,inactive
18,CCCCC(CC)COCC1CO1 (stereo not given),inactive
19,Nc1ccc(Nc2ccccc2)cc1,inactive
20,COC(=O)CCC(=O)OC,inactive

row,Compound,Potency
1,Cc1c(C(N)=O)cc([N+](=O)[O-])cc1[N+](=O)[O-],inactive
2,O=C(/C=C/C=C/c1ccc2c(c1)OCO2)N1CCCCC1,inactive
3,Cc1cccc(N(C)C(=S)Oc2ccc3ccccc3c2)c1,inactive
4,O=Cc1ccccc1O,inactive
5,c1ccc(Nc2ccccc2)cc1,inactive
6,COc1cc([C@@H]2c3cc4c(cc3[C@H](O)[C@H]3COC(=O)[C@H]23)OCO4)cc(OC)c1OC,48.5 nM (active) and 59.6 nM (active)
7,COC(=O)Nc1nc2ccc(S(=O)c3ccccc3)cc2[nH]1 (stereo not given),inactive
8,Clc1nc(Cl)c(Cl)c(Cl)c1Cl,inactive
9,Cn1cnc([N+](=O)[O-])c1Sc1ncnc2nc[nH]c12,4.83 µM (active) and 11.9 µM (active)
10,CN(C)CCC=C1c2ccccc2CCc2ccccc21,48.6 µM (active)
11,O=C(Nc1ccc([N+](=O)[O-])cc1Cl)c1cc(Cl)ccc1O,inactive and 4.11 µM (active)
12,COc1c(Cl)c(Cl)c(Cl)c(Cl)c1Cl,inactive
13,CCCCOCCOCCOCCO,inactive
14,C=CC(C)(CCC=C(C)C)OC(C)=O (stereo not given),inactive
15,c1ccc2c(c1)c1cccc3ccc4cccc2c4c31,inactive
16,OCCO,inactive
17,Cc1cccc(C(=O)O)c1,inactive
18,CCCc1c(OCCCCc2nn[nH]n2)ccc(C(C)=O)c1O,inactive
19,O=C(/C=C/c1ccccc1)OCc1ccccc1,inactive
20,Nc1ncn([C@@H]2O[C@H](CO)[C@@H](O)[C@H]2O)c(=O)n1,inactive
